We go through 3 compounds from ChEMBL document CHEMBL1961873, “Compounds: GSK PKIS; Assays: Nanosyn kinase panel” (2012).

A word on the inhibition: it is the relative decrease from the control value, in per cent.

Structures are written as SMILES.

Assay [1] deals with T1, Mitogen-activated protein kinase 12 (Homo sapiens) (UniProt P53778).
T1 sequence (whole entry): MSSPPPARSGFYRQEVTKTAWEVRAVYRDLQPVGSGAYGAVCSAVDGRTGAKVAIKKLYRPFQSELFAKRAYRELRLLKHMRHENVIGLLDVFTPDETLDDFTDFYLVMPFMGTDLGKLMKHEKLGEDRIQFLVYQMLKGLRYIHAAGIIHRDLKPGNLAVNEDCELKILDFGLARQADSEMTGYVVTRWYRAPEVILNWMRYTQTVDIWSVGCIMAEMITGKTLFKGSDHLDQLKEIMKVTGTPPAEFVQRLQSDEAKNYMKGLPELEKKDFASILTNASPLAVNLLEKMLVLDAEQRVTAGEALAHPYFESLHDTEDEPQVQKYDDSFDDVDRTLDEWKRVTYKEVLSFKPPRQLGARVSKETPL
As to conditions: at 1 µM.

The target in assay [2] is SRSF protein kinase 1 (Homo sapiens) (UniProt Q96SB4). Conditions: at 0.1 µM.
Chain of SRSF protein kinase 1 (Homo sapiens) (Q96SB4 whole entry): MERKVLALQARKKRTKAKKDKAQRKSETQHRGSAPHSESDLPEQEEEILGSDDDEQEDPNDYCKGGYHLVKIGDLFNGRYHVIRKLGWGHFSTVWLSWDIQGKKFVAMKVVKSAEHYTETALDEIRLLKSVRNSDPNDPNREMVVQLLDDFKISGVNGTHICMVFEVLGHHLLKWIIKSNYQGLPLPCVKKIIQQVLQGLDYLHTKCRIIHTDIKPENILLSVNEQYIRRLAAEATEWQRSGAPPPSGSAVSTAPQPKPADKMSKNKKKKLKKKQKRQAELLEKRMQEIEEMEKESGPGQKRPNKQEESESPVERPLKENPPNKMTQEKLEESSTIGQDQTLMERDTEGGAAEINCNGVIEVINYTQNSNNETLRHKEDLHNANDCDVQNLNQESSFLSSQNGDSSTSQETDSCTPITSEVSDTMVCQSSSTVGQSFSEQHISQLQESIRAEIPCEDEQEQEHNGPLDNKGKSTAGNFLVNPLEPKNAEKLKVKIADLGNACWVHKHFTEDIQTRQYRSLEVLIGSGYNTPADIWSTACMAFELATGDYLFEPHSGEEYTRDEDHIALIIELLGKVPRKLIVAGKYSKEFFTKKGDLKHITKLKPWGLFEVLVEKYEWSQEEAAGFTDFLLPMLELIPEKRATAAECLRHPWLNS
For assay [3] the target is unchanged. As to conditions: at 1 µM.
The target in assay [4] is Phosphatidylinositol 4,5-bisphosphate 3-kinase catalytic subunit alpha isoform (Homo sapiens) (UniProt P42336). Conditions: at 0.1 µM.
Chain of Phosphatidylinositol 4,5-bisphosphate 3-kinase catalytic subunit alpha isoform (Homo sapiens) (P42336 whole entry, canonical isoform): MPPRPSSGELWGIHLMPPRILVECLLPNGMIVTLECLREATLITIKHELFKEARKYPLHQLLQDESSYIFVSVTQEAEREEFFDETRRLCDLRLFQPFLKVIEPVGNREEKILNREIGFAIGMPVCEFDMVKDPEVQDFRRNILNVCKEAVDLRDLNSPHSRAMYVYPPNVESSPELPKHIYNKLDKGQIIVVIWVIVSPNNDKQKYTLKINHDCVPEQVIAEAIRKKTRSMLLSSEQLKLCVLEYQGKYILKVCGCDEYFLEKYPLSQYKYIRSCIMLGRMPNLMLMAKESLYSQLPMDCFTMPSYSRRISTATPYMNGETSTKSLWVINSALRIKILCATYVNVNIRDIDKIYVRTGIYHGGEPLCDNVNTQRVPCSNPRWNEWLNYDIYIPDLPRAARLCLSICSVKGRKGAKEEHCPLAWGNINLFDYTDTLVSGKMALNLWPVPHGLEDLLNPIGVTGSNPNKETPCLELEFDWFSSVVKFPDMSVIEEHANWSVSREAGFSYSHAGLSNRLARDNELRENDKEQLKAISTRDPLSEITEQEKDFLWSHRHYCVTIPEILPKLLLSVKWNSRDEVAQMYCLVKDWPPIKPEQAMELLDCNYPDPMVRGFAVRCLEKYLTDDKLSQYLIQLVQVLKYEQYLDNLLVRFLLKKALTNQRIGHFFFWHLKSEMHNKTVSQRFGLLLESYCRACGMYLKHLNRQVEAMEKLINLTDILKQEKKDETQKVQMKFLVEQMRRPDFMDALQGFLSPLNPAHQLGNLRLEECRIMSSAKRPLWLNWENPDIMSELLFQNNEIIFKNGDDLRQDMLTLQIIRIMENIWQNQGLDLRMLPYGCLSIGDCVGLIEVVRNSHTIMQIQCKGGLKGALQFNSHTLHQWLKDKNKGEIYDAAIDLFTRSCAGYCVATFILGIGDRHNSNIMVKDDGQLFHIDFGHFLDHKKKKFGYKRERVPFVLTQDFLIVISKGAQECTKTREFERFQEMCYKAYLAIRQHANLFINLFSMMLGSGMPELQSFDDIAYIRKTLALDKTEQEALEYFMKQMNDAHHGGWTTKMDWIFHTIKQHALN
Assay [5] has the same target. As to conditions: at 1 µM.
Assay [6] deals with T2, Phosphatidylinositol 4,5-bisphosphate 3-kinase catalytic subunit delta isoform (Homo sapiens) (UniProt O00329).
T2 sequence (whole entry): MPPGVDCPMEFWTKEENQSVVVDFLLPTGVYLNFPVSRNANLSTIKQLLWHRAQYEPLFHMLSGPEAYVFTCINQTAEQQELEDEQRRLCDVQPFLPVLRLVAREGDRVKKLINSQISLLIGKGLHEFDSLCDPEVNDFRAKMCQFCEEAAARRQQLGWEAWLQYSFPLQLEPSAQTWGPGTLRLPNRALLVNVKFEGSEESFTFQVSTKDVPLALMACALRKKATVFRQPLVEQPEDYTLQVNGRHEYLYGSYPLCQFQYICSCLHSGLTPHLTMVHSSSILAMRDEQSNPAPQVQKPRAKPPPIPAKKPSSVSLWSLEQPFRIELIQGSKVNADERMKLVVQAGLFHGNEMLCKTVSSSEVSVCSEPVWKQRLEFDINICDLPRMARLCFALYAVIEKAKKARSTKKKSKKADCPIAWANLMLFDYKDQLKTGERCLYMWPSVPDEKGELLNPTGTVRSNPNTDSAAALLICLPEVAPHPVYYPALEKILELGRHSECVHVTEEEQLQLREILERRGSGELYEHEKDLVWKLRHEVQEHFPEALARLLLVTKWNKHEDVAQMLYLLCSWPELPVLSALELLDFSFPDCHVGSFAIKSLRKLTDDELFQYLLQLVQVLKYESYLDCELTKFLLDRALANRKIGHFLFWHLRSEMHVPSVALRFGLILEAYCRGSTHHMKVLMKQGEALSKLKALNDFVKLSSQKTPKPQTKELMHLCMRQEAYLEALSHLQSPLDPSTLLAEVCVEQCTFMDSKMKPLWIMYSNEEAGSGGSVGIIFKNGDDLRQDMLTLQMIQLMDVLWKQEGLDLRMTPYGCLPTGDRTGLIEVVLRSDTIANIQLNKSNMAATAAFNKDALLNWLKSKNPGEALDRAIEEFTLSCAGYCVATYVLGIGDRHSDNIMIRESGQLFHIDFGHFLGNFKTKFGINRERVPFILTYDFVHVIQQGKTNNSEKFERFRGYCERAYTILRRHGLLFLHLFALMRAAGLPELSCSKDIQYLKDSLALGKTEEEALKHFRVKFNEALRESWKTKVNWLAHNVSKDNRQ
As to conditions: at 0.1 µM.

Assay [7] concerns the target T2, Phosphatidylinositol 4,5-bisphosphate 3-kinase catalytic subunit delta isoform (Homo sapiens). As to conditions: at 1 µM.
Assay [8] has as its target Phosphatidylinositol 4-kinase beta (Homo sapiens) (UniProt Q9UBF8). As to conditions: at 0.1 µM.
The target is the same in assay [9]. Conditions: at 1 µM.
In assay [10] the target is Sphingosine kinase 1 (Homo sapiens) (UniProt Q9NYA1). Conditions: at 0.1 µM.
Chain of Sphingosine kinase 1 (Homo sapiens) (Q9NYA1 whole entry): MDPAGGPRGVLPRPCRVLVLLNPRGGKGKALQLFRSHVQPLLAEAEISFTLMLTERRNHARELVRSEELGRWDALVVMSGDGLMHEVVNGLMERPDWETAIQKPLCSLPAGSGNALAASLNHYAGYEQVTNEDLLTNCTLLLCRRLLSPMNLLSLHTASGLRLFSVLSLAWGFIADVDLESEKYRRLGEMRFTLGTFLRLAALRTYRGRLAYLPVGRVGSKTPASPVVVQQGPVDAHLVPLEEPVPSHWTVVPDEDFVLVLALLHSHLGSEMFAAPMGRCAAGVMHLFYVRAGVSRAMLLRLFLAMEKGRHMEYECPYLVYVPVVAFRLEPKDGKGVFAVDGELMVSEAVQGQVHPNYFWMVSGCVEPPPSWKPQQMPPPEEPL
Assay [11] has the same target. Conditions: at 1 µM.
Assay [12] has as its target T3, Sphingosine kinase 2 (Homo sapiens) (UniProt Q9NRA0).
T3 sequence (whole entry): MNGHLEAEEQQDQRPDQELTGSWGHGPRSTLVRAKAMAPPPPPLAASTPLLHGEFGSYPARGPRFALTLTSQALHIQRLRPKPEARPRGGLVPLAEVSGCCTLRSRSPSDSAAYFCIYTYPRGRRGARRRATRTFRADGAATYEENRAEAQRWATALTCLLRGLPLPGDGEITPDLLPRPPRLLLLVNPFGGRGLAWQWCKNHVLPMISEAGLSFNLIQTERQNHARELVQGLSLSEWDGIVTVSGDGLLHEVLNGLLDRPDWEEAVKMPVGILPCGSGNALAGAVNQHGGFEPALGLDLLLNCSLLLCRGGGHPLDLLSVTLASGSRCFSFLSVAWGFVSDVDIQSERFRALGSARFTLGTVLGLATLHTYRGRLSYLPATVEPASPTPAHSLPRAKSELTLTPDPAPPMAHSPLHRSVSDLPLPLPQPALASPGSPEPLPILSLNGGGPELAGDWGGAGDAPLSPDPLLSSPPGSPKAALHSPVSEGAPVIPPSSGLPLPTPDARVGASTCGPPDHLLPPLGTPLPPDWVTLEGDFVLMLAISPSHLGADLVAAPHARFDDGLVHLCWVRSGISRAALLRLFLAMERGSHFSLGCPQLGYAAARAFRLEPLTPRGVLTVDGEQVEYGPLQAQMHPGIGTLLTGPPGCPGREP
As to conditions: at 0.1 µM.

In assay [13] the target is T3, Sphingosine kinase 2 (Homo sapiens). As to conditions: at 1 µM.
Assay [14] has as its target Casein kinase II subunit alpha (Homo sapiens) (UniProt P68400). As to conditions: at 0.1 µM.
For assay [15] the target is unchanged. Conditions: at 1 µM.
The target of assay [16] is T4, Inhibitor of nuclear factor kappa-B kinase subunit alpha (Homo sapiens) (UniProt O15111).
T4 sequence (whole entry): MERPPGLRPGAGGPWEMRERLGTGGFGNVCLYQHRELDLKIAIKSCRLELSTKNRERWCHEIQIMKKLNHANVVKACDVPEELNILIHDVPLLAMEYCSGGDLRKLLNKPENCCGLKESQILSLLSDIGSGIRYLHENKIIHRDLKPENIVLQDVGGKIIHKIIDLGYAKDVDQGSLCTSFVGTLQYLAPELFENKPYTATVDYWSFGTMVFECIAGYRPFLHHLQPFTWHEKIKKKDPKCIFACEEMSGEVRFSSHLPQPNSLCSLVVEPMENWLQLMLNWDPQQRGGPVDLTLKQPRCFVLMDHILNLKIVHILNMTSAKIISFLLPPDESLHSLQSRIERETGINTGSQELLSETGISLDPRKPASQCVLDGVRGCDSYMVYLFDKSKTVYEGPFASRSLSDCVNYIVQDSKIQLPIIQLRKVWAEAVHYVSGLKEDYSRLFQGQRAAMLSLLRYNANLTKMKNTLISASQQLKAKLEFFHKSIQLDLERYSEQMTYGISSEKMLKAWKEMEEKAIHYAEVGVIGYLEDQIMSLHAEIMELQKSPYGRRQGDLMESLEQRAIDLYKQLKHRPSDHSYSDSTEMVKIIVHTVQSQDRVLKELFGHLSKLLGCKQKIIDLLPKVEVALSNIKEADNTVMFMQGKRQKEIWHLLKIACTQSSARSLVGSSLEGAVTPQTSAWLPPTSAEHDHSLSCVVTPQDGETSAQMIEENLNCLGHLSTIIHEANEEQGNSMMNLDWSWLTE
Conditions: at 0.1 µM.

In assay [17] the target is T4, Inhibitor of nuclear factor kappa-B kinase subunit alpha (Homo sapiens). As to conditions: at 1 µM.
Assay [18] concerns the target T5, Inhibitor of nuclear factor kappa-B kinase subunit beta (Homo sapiens) (UniProt O14920).
T5 sequence (whole entry): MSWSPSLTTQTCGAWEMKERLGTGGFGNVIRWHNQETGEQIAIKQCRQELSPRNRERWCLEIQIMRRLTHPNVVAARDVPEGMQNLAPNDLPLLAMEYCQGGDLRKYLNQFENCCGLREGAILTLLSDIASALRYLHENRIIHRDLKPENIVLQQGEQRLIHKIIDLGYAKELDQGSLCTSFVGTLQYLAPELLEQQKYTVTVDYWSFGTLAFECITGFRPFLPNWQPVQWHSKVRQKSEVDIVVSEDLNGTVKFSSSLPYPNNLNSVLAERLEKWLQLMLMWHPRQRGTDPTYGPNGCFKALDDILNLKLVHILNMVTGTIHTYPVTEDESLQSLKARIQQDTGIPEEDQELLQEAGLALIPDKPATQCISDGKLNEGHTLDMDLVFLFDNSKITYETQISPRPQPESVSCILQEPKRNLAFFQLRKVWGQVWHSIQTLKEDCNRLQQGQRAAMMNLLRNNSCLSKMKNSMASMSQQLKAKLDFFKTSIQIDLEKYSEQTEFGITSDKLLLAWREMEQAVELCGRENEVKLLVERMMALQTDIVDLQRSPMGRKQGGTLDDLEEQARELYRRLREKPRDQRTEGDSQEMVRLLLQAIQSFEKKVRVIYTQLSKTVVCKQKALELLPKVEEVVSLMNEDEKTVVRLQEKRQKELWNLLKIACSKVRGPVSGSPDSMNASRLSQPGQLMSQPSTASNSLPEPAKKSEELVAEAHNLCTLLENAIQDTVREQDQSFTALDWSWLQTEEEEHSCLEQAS
As to conditions: at 0.1 µM.

Assay [19] deals with T5, Inhibitor of nuclear factor kappa-B kinase subunit beta (Homo sapiens). Conditions: at 1 µM.
Assay [20] concerns the target T6, Inhibitor of nuclear factor kappa-B kinase subunit epsilon (Homo sapiens) (UniProt Q14164).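 Further: mean inhibition of IKKε reported, from the GSK PKIS dataset.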
T6 sequence (whole entry): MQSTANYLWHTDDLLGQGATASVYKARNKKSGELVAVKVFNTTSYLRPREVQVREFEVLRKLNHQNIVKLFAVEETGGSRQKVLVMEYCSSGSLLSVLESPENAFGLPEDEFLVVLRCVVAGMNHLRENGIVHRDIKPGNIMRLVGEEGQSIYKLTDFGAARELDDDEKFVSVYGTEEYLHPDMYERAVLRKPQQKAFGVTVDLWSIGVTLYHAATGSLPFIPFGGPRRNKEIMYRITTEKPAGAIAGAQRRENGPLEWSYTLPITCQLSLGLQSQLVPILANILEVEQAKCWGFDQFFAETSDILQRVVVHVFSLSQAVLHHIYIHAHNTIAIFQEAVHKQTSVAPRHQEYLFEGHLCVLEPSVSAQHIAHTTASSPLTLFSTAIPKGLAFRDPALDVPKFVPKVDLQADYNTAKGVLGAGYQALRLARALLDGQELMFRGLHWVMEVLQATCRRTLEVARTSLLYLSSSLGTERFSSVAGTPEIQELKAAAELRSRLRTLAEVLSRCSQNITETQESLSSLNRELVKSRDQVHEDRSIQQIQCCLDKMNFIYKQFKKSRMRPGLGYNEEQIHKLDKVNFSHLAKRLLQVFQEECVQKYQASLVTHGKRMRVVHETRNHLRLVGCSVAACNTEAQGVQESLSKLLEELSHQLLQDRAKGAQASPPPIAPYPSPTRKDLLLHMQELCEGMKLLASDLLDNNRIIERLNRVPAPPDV
Conditions: at 0.1 µM.

Chain of Casein kinase II subunit alpha (Homo sapiens) (P68400 whole entry, looked up): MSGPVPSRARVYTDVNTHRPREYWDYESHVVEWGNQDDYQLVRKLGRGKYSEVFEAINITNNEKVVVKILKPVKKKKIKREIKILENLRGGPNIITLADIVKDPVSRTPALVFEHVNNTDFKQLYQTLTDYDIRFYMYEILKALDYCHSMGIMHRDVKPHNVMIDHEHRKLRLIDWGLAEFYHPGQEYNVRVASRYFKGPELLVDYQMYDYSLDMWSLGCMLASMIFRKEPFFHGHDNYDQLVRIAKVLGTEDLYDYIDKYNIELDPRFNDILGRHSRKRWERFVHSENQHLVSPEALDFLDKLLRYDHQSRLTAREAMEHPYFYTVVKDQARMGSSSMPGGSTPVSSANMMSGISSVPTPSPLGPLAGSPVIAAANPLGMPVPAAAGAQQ
Chain of Phosphatidylinositol 4-kinase beta (Homo sapiens) (Q9UBF8 2-816 limits assumed): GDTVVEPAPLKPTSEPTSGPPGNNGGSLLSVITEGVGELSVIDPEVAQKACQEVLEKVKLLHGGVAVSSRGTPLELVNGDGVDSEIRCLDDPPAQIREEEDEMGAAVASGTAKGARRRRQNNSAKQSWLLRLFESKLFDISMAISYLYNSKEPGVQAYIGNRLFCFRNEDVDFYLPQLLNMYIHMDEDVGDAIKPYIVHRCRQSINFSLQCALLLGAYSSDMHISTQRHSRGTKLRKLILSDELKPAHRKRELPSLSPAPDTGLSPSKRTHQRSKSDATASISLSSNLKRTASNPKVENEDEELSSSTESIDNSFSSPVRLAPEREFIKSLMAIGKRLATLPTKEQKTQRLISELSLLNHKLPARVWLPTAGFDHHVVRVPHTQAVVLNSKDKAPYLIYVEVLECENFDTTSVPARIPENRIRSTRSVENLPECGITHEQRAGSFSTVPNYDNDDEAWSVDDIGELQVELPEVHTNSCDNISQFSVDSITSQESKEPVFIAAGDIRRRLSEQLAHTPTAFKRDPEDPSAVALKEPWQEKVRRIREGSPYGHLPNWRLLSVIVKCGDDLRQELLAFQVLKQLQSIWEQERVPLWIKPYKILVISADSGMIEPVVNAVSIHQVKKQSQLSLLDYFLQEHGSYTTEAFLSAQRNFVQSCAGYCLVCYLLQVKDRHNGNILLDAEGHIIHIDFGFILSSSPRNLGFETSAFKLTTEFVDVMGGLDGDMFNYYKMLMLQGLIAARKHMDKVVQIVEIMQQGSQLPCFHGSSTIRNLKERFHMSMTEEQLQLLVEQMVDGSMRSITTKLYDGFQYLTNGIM

Consider `Oc1cccc(-c2nc(-c3ccccc3)[nH]c2-c2ccncc2)c1`, for which the inhibition was 1.56% in assay [1]; -1.52% in assay [2]; 0.98% in [3]; 2.99% in assay [4]; 2.95% in assay [5]; 2.01% in assay [6]. The inhibition in assay [7] was 1.67%; in [8] it was -5.44%; in assay [9], -3.49%; in assay [10], 1.87%; in [11], -1.58%; in assay [12], 0.02%. For the same compound, the inhibition is -1.65% in [13]; 3.96% in assay [14]; 9.51% in assay [15]; 2.95% in assay [16]; 5.47% in assay [17]; 5.25% in [18]. Besides, the inhibition in [19] was found to be 3.12%; in assay [20] it was 5.43%.
For `COC(=O)Nc1nc2cc(Oc3ccc(NC(=O)Nc4cccc(Br)c4)cc3)ccc2[nH]1`, the inhibition in assay [1] was 1.52%; in assay [2], -2.5%; in assay [3], -2.45%; in [4], 0.99%; in assay [5] it was 8.57%; in assay [6] it was 1.03%. In addition, the inhibition in [7] is 7.1%; in assay [8], 0.03%; in assay [9], -5.6%; in assay [10] it was -1.27%; in assay [11], -3.97%; in [12] it was 0.52%. In addition, the inhibition came out at 1.73% in [13]; 2.56% in [14]; 2.62% in assay [15]; 7.56% in assay [16]; 7.22% in assay [17]; 5.61% in assay [18]. Moreover, the inhibition came out at 7.62% in assay [19] and 4.82% in assay [20].
In the case of `CC(C)c1ccc(Nc2nccc(-c3cnn4ncccc34)n2)cc1`, the inhibition in assay [1] is 4.14%; in [2], -1.68%; in [3], -0.8%; in [4], 1.41%; in assay [5], 4.52%; in assay [6], 2.45%. Besides, the inhibition is 6.78% in assay [7]; 2.86% in assay [8]; 3.34% in [9]; 4.11% in [10]; 7.28% in assay [11]; 0.26% in assay [12]. Besides, the inhibition was -0.48% in assay [13]; 10.7% in [14]; 43.4% in assay [15]; 18.7% in assay [16]; 64.1% in assay [17]; 7.7% in assay [18]. Further, the inhibition in [19] came to 23%; in assay [20], 4.12%.
